# Experimental data published in PubChem BioAssay AID686971 (National Center for Advancing Translational Sciences (NCATS), 2013).
# The campaign covered roughly 360,000 compounds. About 7,500 (2.1%) were called active. Entries that show only a call come without a potency. Inconclusive results (about 8%) are left out. Calls come from the whole dose curve; as a rule, active = well fitted cell-killing curve with a large enough effect; inconclusive = small, poorly fitted or top-dose-only effect, or effect the other way, or another doubt; inactive = no such curve, though single readings can be large or run the other way. Many of the other results were omitted from the sample, so actives are more common in it than they were.
# Assay: qHTS for induction of synthetic lethality in tumor cells producing 2HG: qHTS for the HT-1080-IDH1KD cell line
# Details: HT-1080 IDH1 knockdown viability, ATP luminescence, 48 h; series mostly up to 46.1 µM
# Procedure, shortened: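 HT-1080-IDH1KD cells (IDH1 knocked down), 750/well in RPMI with 5% FBS, treated with compound 48 h at 37 degrees C. Viability by CellTiter-Glo luminescence, normalised to DMSO and no-cell wells; concentration-response curves classed.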
# Potency is the fitted concentration of half-maximal effect.
row,SMILES,Potency
1,COc1cc(NC(=O)c2cc(-c3ccc(F)cc3OC(C)C)n[nH]2)cc(OC)c1OC,inactive
2,CCOC(=O)c1cc(NC(=O)c2cccnc2)ccn1,inactive
3,COC(=O)[C@]12CCCCC=C1N(Cc1ccc3c(c1)OCO3)C(=O)[C@H](CC(=O)NCc1cccs1)C2,inactive
4,Cc1ccc(F)c(S(=O)(=O)NC(=O)C2(C)CCN2C(=O)CCc2cccs2)c1 (configuration not stated),inactive
5,CCCCCCCCN1C(=O)[C@H](CC(=O)NCC23CC4CC(CC(C4)C2)C3)C[C@@]2(C(=O)OC)CCCCC=C12,inactive
6,S=C(NCCCc1ccccc1)Nc1ccc(Br)cc1,16.4 µM (active)
7,CC(C)c1cc(C(=O)N(C)C2CCCN(Cc3ccccc3F)C2)n(C)n1 (configuration not stated),inactive
8,CCCCCn1nnnc1-c1nc2cc3ccccc3cc2[nH]c1=O,7.31 µM (active)
9,CC1(C(=O)NCc2ccccc2)CSCC(=O)N1CCCn1ccnc1 (configuration not stated),inactive
10,CN(c1ccccc1)S(=O)(=O)c1ccc(C(=O)NCc2cccnc2)cc1,inactive
11,CC(C)c1ccc(NC(=S)NNc2ccc(Cl)c(C(=O)O)c2)cc1,inactive
12,CN(C)CCCN(C(=O)c1ccc(S(=O)(=O)N2CCCCCC2)cc1)c1nc2ccc(Br)cc2s1,16.4 µM (active)
13,Cc1[nH]c2ccccc2c1C(=O)CN1CCCC(C)C1 (configuration not stated),inactive
14,CCCC(=O)N1CCC1(C)C(=O)NS(=O)(=O)c1ccc(Cl)cc1 (configuration not stated),inactive
15,Cc1ccc2nc(-c3ccncc3)cc(C(=O)Nc3ccc4c(c3)OCCO4)c2c1,9.2 µM (active)
16,Nc1ccccc1-c1nc2ccncc2[nH]1,inactive
17,CCOC(=O)C1(C)CCCN(C(=O)c2cccc(Cl)c2)C1 (configuration not stated),inactive
18,CCOC(=O)C1=C(c2ccc(OC)cc2)C(=O)c2ccccc2C1=O,7.31 µM (active)
19,Cc1ccc(NC(=O)COC(=O)CN2CCSC2=O)cc1F,inactive
20,O=c1[nH]c2cccnc2n(CCNc2ncc(C(F)(F)F)cc2Cl)c1=O,inactive
21,C[C@H]1CN([C@@H](C)CO)C(=O)c2cc(Br)cnc2O[C@H]1CN(C)S(=O)(=O)c1cccs1,inactive
22,COc1ccc(Nc2cc(Sc3ccc(OC)cc3)ncn2)cc1,inactive
23,CSc1ncnc2c1ncn2CCCNCC(C)c1ccccc1 (configuration not stated),inactive
24,C[C@H]1CN([C@@H](C)CO)C(=O)CCCn2cc(nn2)CO[C@@H]1CN(C)S(=O)(=O)c1cccc(C#N)c1,inactive
25,COc1ccccc1Cc1c(-c2ccc(Cl)cc2)nc2ccc(Cl)cn12,inactive
26,O=C(C[C@H]1CC[C@H]2[C@@H](COC[C@H](O)CN2C(=O)c2ccccn2)O1)N1CCN(c2ccccc2)CC1,inactive

row,SMILES,Potency
1,Cc1onc(-c2ccccc2Cl)c1C(=O)OCC(=O)c1ccccc1,inactive
2,COc1cccc2c1C(=O)c1c(O)c3c(c(O)c1C2=O)CC(O)(C(C)=NNC(=O)c1ccc(Cl)c(Cl)c1)CC3OC1CC(N)C(O)C(C)O1 (configuration not stated),1.16 µM (active)
3,CC1(C)CCSC(/C=C/c2ccccc2)=N1,25.9 µM (active)
4,COc1ccc(OC)c(NC(=O)C2(C)CCN2C(=O)Cc2ccccc2)c1 (configuration not stated),inactive
5,COC(=O)[C@@]1(Cc2ccc(F)cc2)[C@H]2c3cc(C(=O)N4CCCC4)n(C[C@H](O)CO)c3C[C@H]2CN1C(=O)c1ccccc1,inactive
6,Cc1ccc2[nH]c(C(=O)O)c(NC(=O)c3ccccc3[N+](=O)[O-])c2c1,inactive
7,Oc1c(Cl)cc(Cl)c(Cl)c1Cc1c(O)c(Cl)cc(Cl)c1Cl,7.31 µM (active)
8,COc1cc(C#Cc2ccc3cc(CCCO)oc(=O)c3c2)cc(OC)c1,2.06 µM (active)
9,Cc1onc(NC(=O)c2ccc([N+](=O)[O-])o2)c1Br,inactive
10,COc1ccc(NC(=O)C2Cc3c(-c4cccc(NC(C)=O)c4)ccnc3O2)cc1OC (configuration not stated),inactive
11,Cc1ccc(O)c(CNc2nc3ccccc3[nH]2)c1,inactive
12,CN(Cc1ccccc1)C(=O)[C@@H]1CCCN1C(=O)[C@@H]1CCCN1C(=O)c1c(F)cccc1F,inactive
13,COc1ccc(OC)c(CN2C(=O)CCC2(C)c2nnnn2Cc2ccccc2)c1 (configuration not stated),inactive
14,Cc1ccc(-c2cc(=O)c3ccc(F)cc3[nH]2)cc1,inactive
15,O=C(/C(=C/c1cccc(Cl)c1)c1nc2ccccc2[nH]1)c1ccccc1,3.26 µM (active)
16,CC1(C(=O)NS(=O)(=O)c2ccc(C#N)cc2)CCN1C(=O)c1ccc(C2CCCCC2)cc1 (configuration not stated),inactive
17,COCCNc1nc(NCc2ccc(NC(C)=O)cc2)c2sccc2n1,inactive
18,OCCCNc1nccc(-c2cc(Nc3cccc(Cl)c3)ncn2)n1,inactive
19,OC[C@@H]1CN(Cc2cccs2)C[C@H](n2cnc3c(Nc4ccccc4)ncnc32)O1,inactive
20,CCOC(=O)c1ccc(-c2ccc(C(=O)Nc3cccnc3)o2)cc1,inactive
21,CC(C)(C)c1ccc(C(=O)NCCn2c(N)c(C#N)c3nc4ccccc4nc32)cc1,16.4 µM (active)
22,COC(=O)CSC1=C(C#N)C(c2ccccc2OC)C(C(=O)OC)C(=O)N1 (configuration not stated),inactive
23,COc1ccc2c(c1)CCCO[C@]21O[C@H](CCO)C[C@H](O)[C@H]1O,inactive
24,CC1(C(=O)NS(=O)(=O)c2ccccc2)CCN1C(=O)C/C=C/c1ccccc1 (configuration not stated),inactive
25,O=C1CC(c2ccccc2)=NN1c1ccc([N+](=O)[O-])cc1,20.6 µM (active)
26,Cc1c(NC(=O)COC(=O)/C=C/c2cccc(F)c2)c(=O)n(-c2ccccc2)n1C,inactive

row,SMILES,Potency
1,O=C(Nc1ccc(Cl)cc1)N1CCc2[nH]c3ccccc3c2C1,inactive
2,COc1ccc(-n2nc3c(N4CCC(C(=O)NCc5ccccc5)CC4)nnc(C)c3c2C)cc1,inactive
3,CCCCCNC(=O)C(c1ccc(OC)cc1)n1c(=O)c(-c2ccccc2)nc2ccccc21 (configuration not stated),inactive
4,Nc1nc(Nc2ccccc2F)nc(NC2CCCCC2)c1[N+](=O)[O-],18.4 µM (active)
5,CCOc1cc(NC(=O)c2ccccc2C(=O)O)c(OCC)cc1NC(=O)c1ccccc1F,inactive
6,Nc1nc2c(ncn2[C@@H]2O[C@H](CNCc3ccc(OCCCN4CCOCC4)cc3)[C@@H](O)[C@H]2O)c(=O)[nH]1,inactive
7,CCCCCNC(=O)C1C(=O)Nc2ccccc2C(=O)N1C(C)(C)C (configuration not stated),inactive
8,COc1ccc(-n2nnnc2-c2nc3ccccc3s2)cc1,inactive
9,Cc1cc(C)n(-c2ccc(C(=O)O)cc2[N+](=O)[O-])n1,inactive
10,COc1cccc(/C=N/Nc2cc(C)nc(-c3ccccc3O)n2)c1O,6.51 µM (active)
11,CCCc1nc2ccccc2c(=O)n1NC(=O)c1c(O)c2ccccc2[nH]c1=O,11.2 µM (active)
12,O=C(Nc1cccc(Cc2ccccc2)c1)Nc1ccc2nc([C@@H]3O[C@H](CO)[C@@H](O)[C@H](O)[C@H]3O)[nH]c2c1,inactive
13,COc1ccc(CNC(=O)/C(C#N)=C/c2cccc(OC)c2OC)cc1,25.9 µM (active)
14,CC1(C(=O)NS(=O)(=O)Cc2cccc(Cl)c2)CCN1C(=O)Cc1ccc(Cl)cc1Cl (configuration not stated),inactive
15,NCCCCC(C(=O)O)N(C(=O)OCc1ccccc1)C(=O)OCc1ccccc1 (configuration not stated),inactive
16,O=C(COC(=O)c1ccc(S(=O)(=O)N2CCCCCC2)cc1)Nc1ccccc1C(F)(F)F,inactive
17,COc1ccc2c(c1)C(C)=CC(C)(C)N2C(=O)CNCc1ccc2c(c1)OCO2,8.91 µM (active)
18,COc1ccc(-c2csc(Nc3cccc(C)n3)n2)cc1OC,inactive
19,CCOc1ccc(Cl)cc1-c1cc(C(=O)NCc2cccs2)[nH]n1,inactive
20,CS(=O)(=O)Nc1ccc(C2=NN(S(C)(=O)=O)C(c3cccs3)C2)cc1 (configuration not stated),inactive
21,CCC(C(=O)NCc1ccccc1)n1c(Cc2cc(F)cc(F)c2)nc2ccccc21 (configuration not stated),inactive
22,CCCOc1ccc(C2NC(=O)NC(c3ccccc3)=C2C(C)=O)cc1OCC (configuration not stated),inactive
23,CC1(C)NC(=O)N(CC(=O)Nc2ccc(-c3ccccc3)cc2)C1=O,inactive
24,COC(=O)C1(C(=O)OC)C[C@H](c2ccccc2)N(Cc2ccccc2OC)[C@@H]1c1ccccc1,inactive
25,CC(=O)NC(c1ccccc1)c1nc(-c2ccccc2C)cs1 (configuration not stated),inactive
26,CCc1noc(C)c1C(=O)OCC(=O)c1ccc(NC(=O)CC(C)C)cc1,inactive

row,SMILES,Potency
1,COC(=O)[C@@]1(Cc2ccc(F)cc2)[C@H]2c3cc(C(=O)N(C)C)n(CCc4c[nH]c5ccc(OC)cc45)c3C[C@H]2CN1C(=O)c1ccccc1,inactive
2,C[C@H](CO)N1C[C@H](C)[C@@H](CN(C)Cc2ccc3c(c2)OCO3)OCc2cnnn2CCCC1=O,inactive
3,COc1ccc(CN2C(=O)C(CC(=O)NCc3cccc4ccccc34)CC(C(=O)N3CCOCC3)=C2C)cc1 (configuration not stated),inactive
4,COc1ccc(-c2cc(NC=O)c3ncc(-c4ccccc4)n3c2)cc1OC,16.4 µM (active)
5,O=C(NC(Nc1nc2ccc([N+](=O)[O-])cc2s1)(C(F)(F)F)C(F)(F)F)c1ccccc1,5.17 µM (active)
6,Cc1ccccc1CN1C(=O)CSCC1(C)C(=O)Nc1c(C)cccc1C (configuration not stated),inactive
7,CCOC(=O)[C@]12CCCC=C1N(CCC1=CCCCC1)C(=O)[C@H](CC(=O)N1CCCCC1)C2,inactive
8,CC(C)c1ccccc1OCC(O)CN(CC(O)COc1cccc2ccccc12)C(C)C (configuration not stated),25.9 µM (active)
9,CC(C)CCOc1ccc(C(=O)Nc2cc(S(=O)(=O)N3CCOCC3)ccc2N2CCOCC2)cc1,inactive
10,CCCCc1ccc(S(=O)(=O)NC(=O)C2(C)CCN2C(=O)c2c(C)noc2C)cc1 (configuration not stated),inactive
11,O=C(COc1cccc(Cl)c1)NCc1ccccc1,inactive
12,CC1Cc2[nH][nH]c(=O)c2C(C2CC2)O1 (configuration not stated),inactive
13,Cc1ccc(S(=O)(=O)N(Cc2cccc([N+](=O)[O-])c2)C(=O)N2CCN(C)CC2)cc1,inactive
14,CCNC(=O)C1(C)CCCN(C(=O)c2c(C)noc2C)C1 (configuration not stated),inactive
15,CC1CN(C(=O)CCC(=O)NCc2cccnc2)c2ccccc2O1 (configuration not stated),inactive
16,O=C(Nc1cccc(C(=O)O)c1)/C(=C\c1ccccc1)NC(=O)c1ccc(Br)o1,inactive
17,COc1ccccc1NC(=O)[C@H](COCc1ccccc1)NC(=O)OC(C)(C)C,inactive
18,Cn1c(NCc2cccnc2)nc2cc(-c3ccc(F)cc3)sc2c1=O,inactive
19,O=C(Nc1cc(Br)ccc1F)c1nc[nH]c1C(=O)NCc1ccccc1,inactive
20,Cc1csc(SCC(=O)Nc2ccc(C)c(S(=O)(=O)N(C)C)c2)n1,inactive
21,CC(=O)c1cccc(-c2cnc3c(NC=O)cc(-c4cccc(C(=O)N(C)C)c4)cn23)c1,inactive
22,COc1ccc(Br)cc1/C=N/Nc1ccc(Cl)c(C(=O)O)c1,inactive
23,Cc1nc(N2CCN(c3ccccn3)CC2)c2c(C)c(C(=O)Nc3ccc(F)c(Cl)c3)sc2n1,inactive
24,CN(c1ccccc1)S(=O)(=O)c1cc(C(=O)Nc2nc3ccccc3[nH]2)ccc1Cl,inactive
